Assay results published in the supplement of paper PMC10981050.
Several values for one entry are separate records, joined by “and”; a condition that tells them apart may be missing. Equal values may be shown once. Where a name gives a salt, the structure may show the parent alone.

Legend:
Experiment in all cases: cell viability relative to vehicle control; higher = less cytotoxic
Settings in all cases: 10 µM
K562 = system: K562
How it was run: (§1)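 Screening covered the Selleck bioactive, kinase and epigenetic probe libraries, less identity-inconsistent compounds, on CRISPR-edited mutant clones and isogenic wild-type clones of four leukaemia lines. Cells, at 2000 per well in 50 µL medium, received a single 10 µM acoustically dispensed dose. After 48 h the supernatant was removed and CellTiter-Glo luminescence was read. Viability was analysed in Genedata Screener as percent of the on-plate vehicle control.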

MARIMO = system: MARIMO
How it was run: as §1

MOLM14 = system: MOLM14
How it was run: as §1

OCI-AML2 = system: OCI-AML2
How it was run: as §1

| Compound | cell viability (K562; SRSF2 genotype: SRSF2 P95H/wt) | cell viability (K562; SRSF2 genotype: SRSF2 wt/wt) [%] | cell viability (MARIMO; SRSF2 genotype: SRSF2 P95H/wt) [%] | cell viability (MARIMO; SRSF2 genotype: SRSF2 wt/wt) [%] | cell viability (MOLM14; SRSF2 genotype: SRSF2 P95H/wt) [%] | cell viability (MOLM14; SRSF2 genotype: SRSF2 wt/wt) [%] | cell viability (OCI-AML2; SRSF2 genotype: P95H/wt) [%] | cell viability (OCI-AML2; SRSF2 genotype: wt/wt) [%] |
| --- | --- | --- | --- | --- | --- | --- | --- | --- |
| COc1ccc(-c2coc3cc(O)ccc3c2=O)cc1 [Formononetin (Formononetol)] | 93.6% and 91.7% | 86.4 | 82.4 | 91.4 | 99.9 | 99.6 | 86.7 | 80.2 |
| O=c1sn(-c2cccc3ccccc23)c(=O)n1Cc1ccccc1 [Tideglusib] | 77.4% and 78.3% | 82.9 | 70.7 | 79.9 | 55.5 | 68.8 | 54.7 | 53.3 |
| CCCCC1OC(=O)c2ccccc21 (stereo unspecified) [3-n-Butylphathlide] | 93.7% and 104% | 91.5 | 91.9 | 104 | 99.8 | 96.7 | 90.6 | 94.2 |
| COc1ccccc1OCCNCC(O)COc1cccc2[nH]c3ccccc3c12 (stereo unspecified) [Carvedilol] | 51.6% and 66.2% | 52.8 | 53 | 56.8 | 53.6 | 56.4 | 56.1 | 56.2 |
| Cc1ccc(NS(=O)(=O)c2ccc3c(c2)C2C=CCC2C(c2ccc(C(=O)O)cc2)N3)cc1C (stereo unspecified) | 108% and 98.9% | 110 | 102 | 101 | 106 | 104 | 103 | 117 |
| CCOC(=O)[C@H](CCc1ccccc1)N[C@@H](C)C(=O)N1Cc2ccccc2C[C@H]1C(=O)O [Quinapril hydrochloride (Accupril)] | 97.3% and 108% | 106 | 102 | 106 | 104 | 103 | 107 | 104 |
| N[C@@H](CSCCB(O)O)C(=O)O [BEC Hydrochloride] | 105% and 101% | 96.8 | 99.4 | 114 | 101 | 104 | 109 | 111 |
| Oc1c(Cl)cc(Cl)c2cccnc12 [Chloroxine] | 62.1% and 63.6% | 66.6 | 21.6 | 14.7 | 55.5 | 63.2 | 1.78 | 3.9 |
| CCOC(=O)c1ccc(N)cc1 [Benzocaine] | 92% and 83.9% | 94.2 | 84 | 91.7 | 87.9 | 92.4 | 91.4 | 94.6 |
| O=C(O)CNC(=O)c1nc(Cl)c2ccccc2c1O | 84.7% and 85.9% | 81.2 | 80.5 | 91.2 | 80.2 | 89.1 | 95.8 | 89.8 |
| Fc1ccc(Cn2c(Cl)nc3ccccc32)cc1 [2-Chloro-1-(4-fluorobenzyl)benzimidazole] | 77.4% and 80.8% | 86.5 | 64.6 | 64.5 | 77.2 | 84 | 28.5 | 36.5 |
| CCCCC(=O)O[C@H]1CC[C@H]2[C@@H]3CCc4cc(O)ccc4[C@H]3CC[C@]12C [Estradiol valerate] | 84.7% and 95.4% | 94.2 | 84.7 | 69.3 | 69.9 | 69.2 | 45 | 30.4 |
| CC1=CC(=O)c2ccccc2C1=O [Menadione] | 95.2% and 95.7% | 108 | 98.9 | 93.1 | 91.1 | 102 | 14.8 | 12.8 |
| CCN(CC)CCOC(=O)c1ccc(N)cc1Cl [Chloroprocaine HCl] | 95.2% and 93.5% | 97.1 | 103 | 115 | 98 | 99.3 | 90.7 | 113 |
| CCN(CC)CC(=O)Oc1ccc(NC(C)=O)cc1 [Propacetamol hydrochloride] | 90.2% and 83.3% | 86.5 | 94.2 | 90.2 | 93.6 | 94.7 | 86.4 | 96.7 |
| c1ccc2c(Oc3nc(Nc4ccc(N5CCOCC5)cc4)c4ncn(C5CCCCC5)c4n3)cccc2c1 [Purmorphamine] | 91.9% and 105% | 98.2 | 86.5 | 94.4 | 45.9 | 48.7 | 58.9 | 64 |
| CS(=O)(=O)N1CCN(Cc2cc3nc(-c4cccc5[nH]ncc45)nc(N4CCOCC4)c3s2)CC1 [Pictilisib (GDC-0941)] | 88.3% and 97.1% | 94.5 | 64.3 | 57.8 | 55.9 | 64.6 | 48.5 | 55 |
| CCOC(=O)C1=C(C)NC(C)=C(C(=O)OC)C1c1cccc([N+](=O)[O-])c1 (stereo unspecified) [Nitrendipine] | 101% and 104% | 100 | 97.3 | 99.9 | 97.7 | 103 | 122 | 111 |
| CCn1c(=O)c(-c2ccc(-c3cncs3)cc2Cl)cc2cnc(Nc3ccc(N4CCN(C)CC4)cc3)nc21 | 86.2% and 86.7% | 74.6 | 75.6 | 75.9 | 46.6 | 53.2 | 71 | 61.2 |

| Compound | cell viability (K562; SRSF2 genotype: SRSF2 P95H/wt) | cell viability (K562; SRSF2 genotype: SRSF2 wt/wt) [%] | cell viability (MARIMO; SRSF2 genotype: SRSF2 P95H/wt) [%] | cell viability (MARIMO; SRSF2 genotype: SRSF2 wt/wt) [%] | cell viability (MOLM14; SRSF2 genotype: SRSF2 P95H/wt) [%] | cell viability (MOLM14; SRSF2 genotype: SRSF2 wt/wt) [%] | cell viability (OCI-AML2; SRSF2 genotype: P95H/wt) [%] | cell viability (OCI-AML2; SRSF2 genotype: wt/wt) [%] |
| --- | --- | --- | --- | --- | --- | --- | --- | --- |
| N[C@@H](CC(=O)N1CCn2c(nnc2C(F)(F)F)C1)Cc1cc(F)c(F)cc1F [Sitagliptin phosphate monohydrate] | 97.7% and 96.1% | 102 | 98.1 | 110 | 102 | 103 | 109 | 117 |
| CCCCC[C@H](O)CC(=O)CCc1ccc(O)c(OC)c1 [6-Gingerol] | 87.8% and 85.7% | 82.9 | 86.8 | 98.7 | 90.6 | 95.5 | 90.9 | 81.8 |
| Cc1onc(-c2ccccc2)c1-c1ccc(S(N)(=O)=O)cc1 [Valdecoxib] | 97.6% and 94.6% | 95.6 | 96.4 | 97.6 | 90.6 | 95.4 | 81.8 | 88.5 |
| COc1cc(Nc2ncc(F)c(Nc3ccc4c(n3)N(COP(=O)(O)O)C(=O)C(C)(C)O4)n2)cc(OC)c1OC [R788 (Fostamatinib)] | 65.8% and 65.1% | 59.4 | 63.8 | 57 | 3.63 | 6.37 | 11.3 | 21.2 |
| CNC(=C[N+](=O)[O-])NCCSCc1csc(CN(C)C)n1 [Nizatidine] | 106% and 107% | 102 | 101 | 107 | 103 | 101 | 92.9 | 108 |
| CN(C)Cc1ccc(S(=O)(=O)n2ccc(/C=C/C(=O)NO)c2)cc1 [Resminostat (RAS2410)] | 1.83% and 16.1% | 11.8 | 2.94 | 2.37 | 0.76 | 0.51 | 0.72 | 1.22 |
| COc1cc2c(cc1Cc1cccc(Cl)c1F)c(=O)c(C(=O)O)cn2[C@H](CO)C(C)C [Elvitegravir (GS-9137)] | 52% and 50.4% | 45.1 | 40.2 | 39.1 | 57.3 | 35 | 12.9 | 15.9 |
| COc1ccc([C@@H]2Sc3ccccc3N(CCN(C)C)C(=O)[C@@H]2OC(C)=O)cc1 [Diltiazem HCl] | 99.8% and 95.7% | 91.9 | 98 | 98.1 | 99.3 | 98.7 | 94.1 | 99.1 |
| CO[C@H]1[C@H](O)[C@@H](O)[C@@H](O)[C@H](O)[C@@H]1O [D-Pinitol] | 114% and 107% | 112 | 108 | 110 | 105 | 102 | 112 | 113 |
| NC(=O)c1ccccn1 [Picolinamide] | 104% and 95.8% | 100 | 103 | 108 | 101 | 106 | 92.7 | 110 |
| COc1ccccc1N1CCN(CC(O)COc2cccc3ccccc23)CC1 (stereo unspecified) [Naftopidil Dihydrochloride] | 75.2% and 86.7% | 72.6 | 57 | 65.2 | 58.4 | 60.1 | 71.4 | 74.5 |
| Nc1nc2c(ncn2COC(CO)CO)c(=O)[nH]1 [Ganciclovir] | 105% and 99.9% | 106 | 100 | 108 | 112 | 104 | 91.1 | 104 |
| O=CC(O)C(O)C(O)C(O)COC1OC(COC2OC(CO)C(O)C(O)C2O)C(O)C(O)C1O (stereo unspecified) [Manninotriose] | 112% and 107% | 110 | 97.8 | 97.1 | 103 | 104 | 108 | 104 |
| Cc1cnc(C(=O)O)c[n+]1[O-] [Acipimox] | 99.3% and 96.5% | 97.6 | 96.7 | 100 | 98.8 | 101 | 105 | 104 |
| Cn1ncc(Cl)c1-c1cc(C(=O)N[C@H](CN)Cc2ccc(F)c(F)c2)oc1Cl | 73.1% and 71.1% | 79.8 | 64.1 | 59.3 | 31.9 | 31.4 | 51.1 | 50.4 |
| CC(=O)OC/C=C(/C)CCC=C(C)C [Neryl acetate] | 98.4% and 101% | 100 | 96.8 | 102 | 112 | 99.6 | 100 | 103 |
| COC(=O)N[C@H](C(=O)N1CCC[C@H]1c1nc(-c2ccc3c(c2)O[C@@H](c2ccccc2)n2c-3cc3cc(-c4c[nH]c([C@@H]5CCCN5C(=O)[C@@H](NC(=O)OC)C(C)C)n4)ccc32)c[nH]1)C(C)C [Elbasvir] | 87.7% and 92% | 86.9 | 68.6 | 77.3 | 81.9 | 87.8 | 91 | 88 |
| Nc1nccc(Oc2ccc3c(C(=O)Nc4cccc(C(F)(F)F)c4)cccc3c2)n1 | 86.8% and 94.3% | 87.9 | 109 | 125 | 93.6 | 102 | 94.8 | 106 |
